Abeta rescue: qHTS for compounds that reverse cellular toxicity of Amyloid beta (A-beta) peptide in yeast: Primary Screen | 0.063% of 410,000 active | yeast expressing A-beta42, growth rescue, OD600, 48 h; response scale: 0% DMSO, 100% iron-clioquinol control | Potency, µM (series often up to 46.1 µM), hits mostly activators; note: nearly all actives have a fitted effect of over 55% in size
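Growth rescue measured by 600 nm absorbance after 48 h yeast culture at 30 C with compound. Values normalized between DMSO and an equimolar ferric chloride plus clioquinol control.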
aSyn yeast inh: qHTS of alpha-syn Inhibitors | 0.14% of 370,000 active | Potency, µM (doses to about 46.1 µM), most hits filed as activators | Yeast expressing alpha-synuclein, growth rescue, BacTiter-Glo, 24 h | AID 652106, 2013; note: nearly all actives have a fitted effect of over 65% in size
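Screening used galactose-induced yeast with toxic alpha-synuclein levels, exposed to compound for 24 hr at 30 deg C. Cell growth, read with BacTiter-Glo luminescence, gave the measured signal.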
CCT chaperon mod: High-Throughput Screening for Modulators of Cytosolic Chaperonin Activity; purified chaperonin ATPase assay, HTRF ADP detection, 30 min; activity change, % (concentration not given with the values), hits read low; 0.3% of 360,000 active; AID 651819, 2012; in the data active = activity change below about -30%
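Enzyme 40 or 20 nM (batch-dependent) in Tris pH 7.4/KCl/MgCl2/DTT; cpd 76 uM single point; ATP 10 uM; 30 min 37 °C; Transcreener ADP HTRF detection, 30 min RT; ratio 665/615.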
FUS suppressor: qHTS for Suppressors of FUS Proteinopathy: Primary screen using FUS-linked yeast assay. 0.24% of 390,000 active. Potency, µM (titrated, usually from 76.6 µM), usual class: activators. S. cerevisiae FUS-expressing, growth rescue, OD600, 24 h; note: nearly all actives have a fitted effect of over 55% in size
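Absorbance at 600 nm, taken 24hr after compound addition, measured rescue of FUS-yeast growth at 30C. Induction used 2% galactose with seeding at OD 0.005. Controls: CP55940 from 92uM final, DMSO only.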
Mm-Cpn inhibitor: Inhibitors of TCP-1 ring complex (TRiC) of Methanococcus maripaludis (MmCpn): qHTS. purified Mm-Cpn ATPase, ADP Transcreener TR-FRET. Potency, µM (highest dose often 76.9 µM), usual class: inhibitors. 0.031% of 330,000 active; note: nearly all actives have a fitted effect of over 80% in size
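25 nM Mm-CPN + cpd, 10 min 37°C; + 10 uM ATP, 30 min 37°C; buffer 30 mM Tris pH 7.4, 100 mM KCl, 5 mM MgCl2, 1 mM DTT; Transcreener ADP HTRF detection 30 min RT.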
TDP-43 yeast inh: qHTS of TDP-43 Inhibitors; TDP-43 expressing yeast growth rescue, BacTiter-Glo, 24 h; Potency, µM (doses to about 46.1 µM), hits mostly activators; 1.8% of 410,000 active; AID 652104, 2013; note: nearly all actives have a fitted effect of over 50% in size
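In this qHTS, compounds that restore growth of yeast expressing TDP-43 appear as activators. Cells (OD600=0.02, galactose medium, raffinose-pregrown) are incubated with compound 24 hr at 30 deg C and growth is quantified by BacTiter-Glo.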
Hits are given with their value; . = inactive; ? = inconclusive; / = not tested or not shown. Most compounds without a hit are left out; they make up all but 2.3% or so of the library. Unless noted, calls come from the whole dose curve; as a rule, active = well fitted curve in the direction sought with a large enough effect; inconclusive = small, poorly fitted or top-dose-only effect, or another doubt; inactive = no such curve, though single readings can be large; an effect the other way counts as inactive or inconclusive.

SMILES | Abeta rescue | aSyn yeast inh | CCT chaperon mod | FUS suppressor | Mm-Cpn inhibitor | TDP-43 yeast inh
CC(C)(C)C(=O)COc1ccccc1[N+](=O)[O-] | . | . | -48.2 | . | . | .
CCN(CC)S(=O)(=O)c1ccc(Cl)c(NC(=O)COC(=O)c2ccc(O)cc2)c1 | . | . | . | . | . | .
COC(=O)[C@]12C[C@H](CC(=O)N3CCCCC3)C(=O)N(Cc3ccc(Cl)cc3Cl)C1=C[C@H](C(C)C)O[C@@H]2C1CC1 | / | / | / | . | / | /
Nc1ncnc2c1ncn2[C@H]1CC[C@@H](CO)O1 | . | . | . | . | . | 13µM
O=C(CSc1nnc(-c2cccc(Cl)c2)n1Cc1ccco1)c1ccc(F)cc1 | / | / | / | . | / | /
CC(C)(C)C(=O)OC12CCCN(C1)/C(=C/c1cccc(Cl)c1)C2 (configuration not stated) | / | / | / | . | / | /
COc1ccc(Nc2cccccc2=O)cc1 | . | . | . | . | . | 11µM
c1ccc(Nc2scc(-c3ccccc3)[n+]2Cc2ccco2)cc1 | . | . | . | . | . | 20µM
COC(=O)C1CCN(C(=O)COc2cc3sc(C)nc3c3sccc23)CC1 | . | . | . | . | . | 20µM
COc1cc(/C=C/C(=O)c2ccc(C)c([N+](=O)[O-])c2)cc(OC)c1O | . | . | . | / | . | .
O=C(CN1C(=O)C2C3C=CC(C3)C2C1=O)NCc1ccccc1 (configuration not stated) | . | . | . | . | . | .
Cc1ccc(C)c(S(=O)(=O)N2CCNCC2)c1 | . | . | -33.8 | . | . | .
Cc1onc(-c2ccccc2Cl)c1C(=O)Oc1cccc2cccnc12 | . | . | . | . | . | 17.8µM
CN(C)[C@H]1CCN(c2ccc3c(c2)O[C@@H]2CCN(C2)S3(=O)=O)C1 | / | / | / | . | / | /
O=C(Nc1ccc(F)cc1)C(c1cc2ccccc2o1)N1CCN(C(=O)c2ccco2)CC1 (configuration not stated) | . | . | / | 22.4µM | / | .
COc1cc(SC)ccc1C(=O)NCCOc1ccc(Cl)cc1 | . | . | . | / | . | 17.8µM
CCCCN1CCN(C(=O)c2ccc(CNC(=O)c3cccc(Br)c3)cc2)CC1 | / | / | / | . | / | /
O=C1N2Cc3ccccc3C2CS(=O)(=O)N1C1CCCC1 (configuration not stated) | / | / | / | . | / | /
CCNC(=O)c1cccc(NC(=O)c2cc(C3CC3)nc3c2cnn3C(C)C)c1 | . | . | . | . | . | .
CC(Cc1cccs1)NC(=O)Nc1ccc(Cl)cc1 (configuration not stated) | . | . | . | . | . | 22µM
CCCCCCC[C@H](N)[C@H](O)C(=O)N(C)[C@@H](CCS(C)=O)C(=O)N[C@@H](Cc1ccc(O)cc1)C(=O)O (some centres not stated) | / | / | / | . | / | /
C#CCNC(=O)C[C@@H]1C[C@@]2(C(=O)OCC)CCCC=C2N(CCCCCCCC)C1=O | . | ? | . | 10µM | / | 12.6µM
O=C(COc1ccccc1C(=O)Nc1cccc(F)c1)Nc1ccc(Br)cc1 | / | . | / | / | / | /
O=C1C2ON(c3ccccc3)C(c3ccccn3)C2C(=O)N1c1ccc(Br)cc1 (configuration not stated) | ? | . | . | . | . | 13µM
COCC(=O)N(C)[C@H]1C[C@H]2c3[nH]c4cccc(-c5cccc(F)c5)c4c3CCN2C(=O)[C@H]1[C@H](C)O | / | / | / | . | / | /
SMILES | Abeta rescue | aSyn yeast inh | CCT chaperon mod | FUS suppressor | Mm-Cpn inhibitor | TDP-43 yeast inh
COc1ccc(-n2c(SCC(=O)Nc3ccc(Oc4ccccc4)cc3)nnc2-c2ccco2)cc1 | / | / | / | . | / | /
COc1ccc(Cl)cc1-c1cc(C(=O)NCc2cccs2)[nH]n1 | . | . | . | . | / | 11µM
O=S(=O)(NC1c2cccc3cccc(c23)C1Sc1ncccn1)c1ccccc1 (configuration not stated) | . | . | . | . | . | 22.4µM
O=C(/C=C/c1ccccc1)C1=C(O)C(=O)N(CCO)C1c1cccc([N+](=O)[O-])c1 (configuration not stated) | . | . | . | . | . | .
Fc1cccc(Cc2c(-c3ccco3)nc3c4ccccc4ccn23)c1 | . | . | . | . | / | 35µM
C=CCNc1nc2cc(-c3ccccc3C)sc2c(=O)n1C | . | . | . | . | / | 35µM
COC(=O)c1c(-c2ccc(OC)cc2)sc2ccc(-c3ccc4c(c3)OCO4)cc12 | . | . | -73 | . | . | .
Clc1ccccc1-c1nc(-c2ccccc2)n[nH]1 | . | . | . | . | . | 13µM
